# Laboratory results taken from paper PMC12136788.
# Residue numbers refer to the chain shown, from its start. In all, about 24,000 sequences were measured (“enrichment r”: median about 0.99, highest 2% from about 3.7 on). Shown is part of a subset that was picked to be rich in the highest values.
# T1: UNK ZnF1-3 (human, UniProt Q9C0B0 31-174)
# T1 sequence: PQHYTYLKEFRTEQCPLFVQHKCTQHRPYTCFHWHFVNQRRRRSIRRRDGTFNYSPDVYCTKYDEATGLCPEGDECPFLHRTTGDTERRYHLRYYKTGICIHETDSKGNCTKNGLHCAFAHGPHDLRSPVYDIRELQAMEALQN
# B1: chr5:145543945:145543946:-_ENSG00000133706_ENST00000545646|hu_hu|hu_hu_hu_mus_True|58_98 (ssRNA)
# RNA: GGGAGUUCUACAGUCCGACGAUCCUGAACGGCCAGUGGCGGGAAAUAAUCAAGCCAGUGCUCUGCUUCAGAAAACUUUACUAUCUCGUCAUCAGAGAGCCCAAGGGAUUUCAUAAUGUCCCACUGGUACUUAGAAGAUCCUGCCAACAGAGGAUUGAGCAUCA
# B2: chrX:20248820:20248821:+_ENSMUSG00000001924_ENSMUST00000001989|mus_mus|mus_mus_mus_hu_True|78_78 (ssRNA)
# RNA: GGGAGUUCUACAGUCCGACGAUCGGCGAAGUCCGUCACCACAAAGUCAGGUUCUGCCAGUGAUGCUACCAAGGAUUUAAAGCUAAUCUUCUUAGGUACUUUGACCUGACUGACGAUGCCUCCACGGAUGUAGUCGGAGAAGUUCAACAGAGGAUUGAGCAUCA
# B3: chr1:66480114:66480115:+_ENSMUSG00000015222_ENSMUST00000024639|mus_hu|mus_mus_mus_hu_True|28_28 (ssRNA)
# RNA: GGGAGUUCUACAGUCCGACGAUCUGGCCUGUGGCGGAUGUUCUUCAGAGAGCCACAUUUGGAUGUCACAUGGCUUAGGUCUAUUUUCUUGGUAACAAUUUGUACCUGACCCCCCUUAGGCUGGUAUUUGAUGUUGUCUGUUGACAACAGAGGAUUGAGCAUCA
# B4: chrX:100668055:100668056:+_ENSG00000126945_ENST00000316594|hu_mus|FALSE|FALSE (ssRNA)
# RNA: GGGAGUUCUACAGUCCGACGAUCGAGCUCUACAUAGCUAUGAUCAUAAGCUCCUCCACUUGUCCCUGCGGUAGAAUUCAAGAAGAGCUCCACAUAUCUGUGUUGCAUAUUUGCUUUAUCUUUUGCCAUAGCUGCCACAGCGUCCAACAGAGGAUUGAGCAUCA
# B5: chr12:118471567:118471568:-_ENSG00000176871_ENST00000315436|hu_hu|motif|central (ssRNA)
# RNA: GGGAGUUCUACAGUCCGACGAUCGCACUUGGCCAACAUCGAAGCAACUCUGACCACAGCAGGAGAGAACUUGAACCAAUGCGGCCACUGCAUCAGAAACACAAGGAUAGGUACUAGGCAGAAGCCAUCGUUCCCAGCGGAGGGCAACAGAGGAUUGAGCAUCA
# B6: chr5:128448638:128448639:+_ENSG00000066583_ENST00000173527|hu_mus|hu_hu_hu_mus_False|18_48 (ssRNA)
# RNA: GGGAGUUCUACAGUCCGACGAUCGGCACUCGCCUUAAUUAGGUUCUGAAUUUCCUUGAACUUCGGGUGGUCUUUGUCAGCCACCAGCUGAAGCAGAACAGCCUCACUAGUGGUCACUAUGAUCCCGGUGCGGGCAAGACGCUCCAACAGAGGAUUGAGCAUCA
# B7: chr1:157160411:157160412:-_ENSMUSG00000026469_ENSMUST00000027741|mus_mus|FALSE|FALSE (ssRNA)
# RNA: GGGAGUUCUACAGUCCGACGAUCGAAUUCAAUCAGAAGAAAGCCACCCCGAUAGAUUCUUAUCAAGGGCCAUACAGUUCUAUCUGUUUCAAGUUUAAAUACAGCUGCAAACACAAGGGUAAUAUUCAGCACAAUGAAUAUUCCCAACAGAGGAUUGAGCAUCA
# B8: chr16:68260615:68260616:+_ENSG00000072736_ENST00000346183|hu_hu|FALSE|FALSE (ssRNA)
# RNA: GGGAGUUCUACAGUCCGACGAUCGAAACAAGAGAGCCUGCUGCAUUCACACUCAAAGCACCCAUCAUAUAAAAGUAUCCUAGUUAAAUAUAAAAAGCAAAGUUCAUUUCCCCAAAGCUCAAACAGCCUAUGCUGCUCCUGUUCCAACAGAGGAUUGAGCAUCA
# B9: chr1:157160411:157160412:-_ENSMUSG00000026469_ENSMUST00000027741|mus_mus|motif|central (ssRNA)
# RNA: B7 RNA with U80G, A81G
# B10: chr15:103023242:103023243:-_ENSMUSG00000009575_ENSMUST00000118152|mus_mus|FALSE|FALSE (ssRNA)
# RNA: GGGAGUUCUACAGUCCGACGAUCAACUAGCAGCAUUGAUGAGGGGUUAAGGGAUUGGGGACAGAAACUCACCAAGGUCACUAAGUACUUCCAAACUUGGAAGUAGCUCAGUGAGGGCUAAAAAAACUUCGACUGAAGGUAUCCCAACAGAGGAUUGAGCAUCA
# B11: 72187872_72187992_6815_3pUTR_ENSG00000148730_ENST00000373218|human|control|control (ssRNA)
# RNA: GGGAGUUCUACAGUCCGACGAUCGAGUGUCCUCUGGGCUCUUCAAGACACCUUCUUUAAGGUUUACCCCUGGAGUAGCAGAGGGUCUCCUCACCCAGGUGGAAAGAGAUGGGCUCCAUCUGCAGAUGAAGGAAAGGCACUGGCCAACAGAGGAUUGAGCAUCA
# B12: chr1:26230221:26230222:-_ENSG00000117632_ENST00000374291|hu_mus|FALSE|FALSE (ssRNA)
# RNA: GGGAGUUCUACAGUCCGACGAUCCUGGAUUUCCUCCAGGGAAAGGUCCUUCUUCUUUGGGGGGGAAAGGGGGAAAUCGGGGACAGAUUCUUUUGACCGAGGGCUGAGAAUCAGCUCAAAAGCCUGGCCUGAAGCGCGCUUCUCCAACAGAGGAUUGAGCAUCA
# B13: chr14:67424093:67424094:-_ENSMUSG00000022048_ENSMUST00000022629|mus_mus|motif|central (ssRNA)
# RNA: GGGAGUUCUACAGUCCGACGAUCGGAGACCGAGUGCAGGGGGCCCAAGAGGAAGCCCCAGGAACUGGCUGCCCACAGCAACGGUCACAGGCUCUUUAAAAAAAAAAAAAAUGGAAGAAAGGAAGUCUCAGAAUGUCCUCAGGUCAACAGAGGAUUGAGCAUCA
# B14: chr17:35975164:35975165:-_ENSMUSG00000001525_ENSMUST00000001566|mus_hu|FALSE|FALSE (ssRNA)
# RNA: GGGAGUUCUACAGUCCGACGAUCGGAAUGCGCCCCAGAGGCUGGAGCAGCGAGGUGCAAACGCGACGGCAGGAAGGUUCUGAGAGGGAGAAAGGAGAGGGGAGGGCGCGGAGGGAAAGCAGGCUGGGCGGGGCGCGCGUGCGCCAACAGAGGAUUGAGCAUCA
# B15: chr14:67424093:67424094:-_ENSMUSG00000022048_ENSMUST00000022629|mus_mus|FALSE|FALSE (ssRNA)
# RNA: B13 RNA with G82U, G83A
# B16: chr5:145543945:145543946:-_ENSG00000133706_ENST00000545646|hu_hu|hu_hu_hu_mus_True|48_48 (ssRNA)
# RNA: B1 RNA with C39U, U78C, C84G, G87U, G96C
# Target: T1, UNK ZnF1-3
# Test: nsRBNS (natural sequence RNA bind-n-seq); RBNS binding buffer (assumed for nsRBNS): 25 mM Tris pH 7.5, 150 mM KCl, 3 mM MgCl2, 0.01% Triton X-100, 500 ug/ml BSA, 20 U/ml SUPERase-In, 4 C; UNK is unkempt and MSI1 is Musashi-1; names of the RNAs are library labels; protein concentration not given here; high values mean tight binding
row,Binder,binding signal [enrichment R]
1,B1,1.23
2,B2,0.842
3,B3,0.629
4,B4,1
5,B5,1.61
6,B6,0.517
7,B7,0.961
8,B8,4.02
9,B9,0.944
10,B10,1.71
11,B11,1.96
12,B12,0.676
13,B13,4.34
14,B14,2.69
15,B15,3.82
16,B16,1.07
